Source: PubChem BioAssay (EPA / NIEHS)
Records with an inconclusive call do not appear. Active and inactive are the calls of the source. Rule for the calls: active = hit-call score of the fitted dose curve at least 0.9, where 1 is the maximum; inconclusive = response in the unintended direction; inactive = score below 0.9.

Assay: ATG_XTT_Cytotoxicity: Cytotoxicity Assessment in the Attagene TRANS-FACTORIAL HepG2 Assay (AID 2283584)
How it was run: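 Cells: human HepG2, transiently transfected with MRTU reporter constructs. Exposure 24 h. Readout: XTT, cell number. Baseline/neg ctrl DMSO; loss-of-signal scored.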

Compound | outcome
COc1ccc(COC(C)=O)cc1 | inactive
CS(=O)(=O)OCCCCOS(C)(=O)=O | inactive
CC1=C(Br)C(=O)C(Br)=C/C1=C(/c1ccccc1S(=O)(=O)O)c1cc(Br)c(O)c(Br)c1C | inactive
CC=Cc1ccc(OCC)c(O)c1 | inactive
CCCCCCC(C)(C)S | inactive
C=C(C)C1CC=C(C)C(=O)C1 (stereo not given) | inactive
NCc1ccco1 | inactive
CC=Cc1ccc(OC)c(OC)c1 | inactive
CCCCCCCCCCCC(=O)OCC(O)CO (stereo not given) | inactive
C=CC(=C)CCCC(C)(C)OC(C)=O | inactive
COC(=O)c1ccc([N+](=O)[O-])cc1 | inactive
C=Cc1ccc(C(C)(C)C)cc1 | inactive
C=Cc1ccncc1 | inactive
Nc1ccc2cc(S(=O)(=O)O)cc(O)c2c1N=Nc1ccccc1C(F)(F)F | inactive
Nc1ccc(Cl)c([N+](=O)[O-])c1 | inactive
CCCCOCC | inactive
C=C(C)[C@@H]1CC=C(C)C(=O)C1 | inactive
CCNCCO | inactive

Compound | outcome
BrCc1cccc(Oc2ccccc2)c1 | inactive
COc1ccc(CCO)cc1 | inactive
O=C1OC(=O)c2c(Br)c(Br)c(Br)c(Br)c21 | inactive
CN(c1nccc(=O)[nH]1)C1CCN(c2nc3ccccc3n2Cc2ccc(F)cc2)CC1 | inactive
CCCCCCCC/C=C\CCCCCCCC(=O)OCC | inactive
COc1ccc(OC)c(N=Nc2c(O)ccc3ccccc23)c1 | inactive
O=C(Nc1ccc([N+](=O)[O-])cc1)Nc1ccc([N+](=O)[O-])cc1 (tested in a mixture with another compound) | inactive
C=C(C)[C@H]1CC=C(C)C(=O)C1 | inactive
ClC(c1ccccc1)(c1ccccc1)c1ccccc1 | inactive
O=C(c1ccccc1)C(O)c1ccccc1 (stereo not given) | inactive
CC(C)(N=C=O)c1cccc(C(C)(C)N=C=O)c1 | inactive
CC1(C)COCN1 | inactive
Nc1c(S(=O)(=O)O)cc(Br)c2c1C(=O)c1ccccc1C2=O | inactive
CCC(=O)OCCOc1ccccc1 | inactive
OC[C@H]1O[C@@H]2O[C@H]3[C@H](O)[C@@H](O)[C@@H](O[C@H]4[C@H](O)[C@@H](O)[C@@H](O[C@H]5[C@H](O)[C@@H](O)[C@@H](O[C@H]6[C@H](O)[C@@H](O)[C@@H](O[C@H]7[C@H](O)[C@@H](O)[C@@H](O[C@H]8[C@H](O)[C@@H](O)[C@@H](O[C@H]9[C@H](O)[C@@H](O)[C@@H](O[C@H]1[C@H](O)[C@H]2O)O[C@@H]9CO)O[C@@H]8CO)O[C@@H]7CO)O[C@@H]6CO)O[C@@H]5CO)O[C@@H]4CO)O[C@@H]3CO | inactive
Clc1cc(Cl)c(-c2c(Cl)c(Cl)cc(Cl)c2Cl)cc1Cl | inactive
CC(C)=CCCC(C)CC(=O)O (stereo not given) | inactive
